Compounds with a hit are over-represented: about 3.5% of the library has one in this group of screens.
TEAD-YAP block: TEAD-YAP interaction inhibition; inhibition, % at 9.12 µM; 1.4% of 640,000 active; HEK-TIYL cells, TEAD-Gal4/YAP UAS-luciferase luminescence; in the data active means inhibition above about 32%;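 further: 0% = median of test compound wells and 100% = reference inhibitor wells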
GPR151 ag: activates the human receptor GPR151. PathHunter beta-arrestin GPR151 cells, luminescence. 1% of 650,000 active. AID 1508602. activation, % at 11.2 µM; in the data active means activation above about 4.9%;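 further: 0% = median of compound wells and 100% = cells with positive control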
MITF primary: inhibitors of human MITF; AlphaScreen MITF homodimerization, bead proximity signal; inhibition, % at 2.6 µM; 0.91% of 650,000 active; in the data active means inhibition above about 50%;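 further: 0% = vehicle wells with protein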
FBW7 act: activators of human E3 ligase FBW7 | Q969H0 | AlphaScreen FBW7–phospho-cyclin E peptide binding, activator screen | normalized activity (activation), % at 26.1 µM | 0.13% of 650,000 active | AID 1259310; in the data active means normalized activity above about 1.9%;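 further: purified mutant Fbw7 with reduced substrate affinity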
Target sequence (Q969H0 whole entry, looked up): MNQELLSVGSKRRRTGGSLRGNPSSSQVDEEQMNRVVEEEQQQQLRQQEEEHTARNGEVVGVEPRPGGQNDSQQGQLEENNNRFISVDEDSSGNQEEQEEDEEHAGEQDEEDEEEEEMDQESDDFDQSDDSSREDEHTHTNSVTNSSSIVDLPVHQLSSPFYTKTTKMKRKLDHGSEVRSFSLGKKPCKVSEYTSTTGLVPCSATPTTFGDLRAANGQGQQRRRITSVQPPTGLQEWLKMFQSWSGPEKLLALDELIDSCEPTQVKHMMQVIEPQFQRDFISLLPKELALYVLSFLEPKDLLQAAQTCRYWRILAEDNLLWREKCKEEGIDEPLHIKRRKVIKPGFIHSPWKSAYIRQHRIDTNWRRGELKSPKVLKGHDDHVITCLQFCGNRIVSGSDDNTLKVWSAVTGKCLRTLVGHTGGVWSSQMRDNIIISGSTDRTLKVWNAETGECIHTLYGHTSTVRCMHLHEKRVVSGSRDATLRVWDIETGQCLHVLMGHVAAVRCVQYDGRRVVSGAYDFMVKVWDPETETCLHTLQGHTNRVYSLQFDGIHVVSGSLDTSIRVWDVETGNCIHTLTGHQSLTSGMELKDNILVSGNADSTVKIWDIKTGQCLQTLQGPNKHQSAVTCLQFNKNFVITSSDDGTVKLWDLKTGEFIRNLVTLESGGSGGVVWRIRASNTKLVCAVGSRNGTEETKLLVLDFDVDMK
* = called active by the depositor; ! = a repeat was not active.

SMILES	TEAD-YAP block	GPR151 ag	MITF primary	FBW7 act
CC(C)(C)c1cn2c3ccccc3n(CCN3CCCCC3)c2n1	-5	1	26	0
CCOc1ccc(OCC(=O)Nc2nccs2)cc1	79*	-8	3	0
NC(=O)c1ccccc1Nc1cc(NC(=O)Cc2ccc(F)cc2)ncc1Cl	81*	1	8	0
COc1cc(Nc2cc(C)nc(Nc3cc(OC)c(OC)c(OC)c3)n2)cc(OC)c1OC	24	0	-4	0
COCC1CCN(c2nc3nonc3nc2NCc2cccs2)CC1	1	0	-3	0
O=c1c(Cl)c(Cl)cnn1-c1ccc(Cl)c(C(F)(F)F)c1	86*	2	4	0
CCN1/C(=C/c2ccc3ccccc3[n+]2CC)Sc2ccc(I)cc21	68*	4	18	0
Cc1nnc(NC(=O)COc2ccccc2[N+](=O)[O-])s1	-4	-1	-11	1
Cc1c(Br)c(O)c(Br)c2sc(=O)oc12	4	0	79*	-1
Cc1cc(N/N=C/c2cccc([N+](=O)[O-])c2)nc(-c2ccccc2O)n1	2	0	12	0
COc1ccc2oc(=O)c(-c3nnc(-c4cccc([N+](=O)[O-])c4)o3)cc2c1	6	0	3	1
O=[N+]([O-])c1cccc(CN2CCN(S(=O)(=O)Cc3ccccc3)CC2)c1	17	4	31	0
CCOc1ccc(NC2=C(N3CCOCC3)C(=O)c3ccccc3C2=O)cc1	-25	1	54*	0
Cc1nnc2n1NC(c1ccccc1)C(C(=O)Nc1ccc(Br)cc1F)S2 (centres undefined)	10	0	0	0
COc1cc2nc(Oc3ccccc3)nc(NCc3cccc(C(F)(F)F)c3)c2cc1OC	47*	2	-2	0
c1csc(-c2cn3nc4c(nc3n2)CCCC4)c1	34*	-6	2	0
COc1ccc(/C=C/c2cc(C(=O)O)c3ccccc3n2)cc1	60*	-1	1	0
COc1cc(S(=O)(=O)N2CCCc3ccccc32)ccc1Cl	58*	0	5	1
O=C(CSc1n[nH]c(-c2ccccc2)n1)Nc1ccccc1Cl	-8	-2	4	1
COc1cc(C)c2occ(C(C)=O)c2c1	-8	-2	-21	0
COc1ccc(-n2cnc3cc(NCc4ccccc4OC)ccc32)cc1	-5	-2	2	0
CCC(=O)Nc1ccc(C(=O)OCC(=O)C(C)(C)C)cc1	-5	1	1	0
O=C(COc1ccccc1[N+](=O)[O-])Nc1c(Cl)cccc1C(F)(F)F	9	1	0	0
CCOc1cc(CN2CCN(Cc3cccc(OC)c3)CC2)ccc1OC	0	0	24	0
COc1ccc2[nH]c(CN3CCC4(CC3)NC(=O)c3ccccc3O4)c(C)c2c1	68*	-1	2	0
SMILES	TEAD-YAP block	GPR151 ag	MITF primary	FBW7 act
NC(=O)Cn1nc2n(Cc3ccccc3F)c3ccccc3n2c1=O	-6	-1	-3	0
c1cc(Nc2nc(NC3CC3)c3ncn(-c4ccsc4)c3n2)ncn1	-25	0	7	7.4*
CC(C)(C)c1nnc(Nc2ccccc2Cl)[nH]c1=O	0	0	-1	0
c1ccc(OCCOCCN2CCNCC2)cc1	3	1	36	0
Oc1ccc(Br)cc1CN1CCN(CC2CC3C=CC2C3)CC1 (centres undefined)	3	0	39	0
COc1ccc(OC)c(-n2c(O)c(C=Nc3ccc(F)cc3)c(=O)[nH]c2=S)c1	9	4	-7	0
O=C1CCCN1CCCNc1nc(Nc2cnccn2)nc2c1ncn2-c1ccsc1	75*	-1	4	0
Cc1ccc(-c2cn3c(n2)sc2cc(C(=O)NCCCN4CCCC4=O)ccc23)cc1	-17	1	19	1
CCOc1ccc(N(/C=C2\Sc3ccccc3C2=O)C(=O)c2cccc(Cl)c2)cc1	45*	-8	9	0
O=C1CCCN1CCCNc1nc(NC2CC2)c2ncn(-c3ccsc3)c2n1	34*	3	8	0
COc1ccc(-c2nc(NCCOc3ccccc3)c3ncn(CCN4CCCC4=O)c3n2)cc1	34*	-1	11	0
CC(C)Cc1nnc(NC(=O)CC(C)(C)C)s1	-9	0	16	2.1*
CCOC(=O)/C=C(\Nc1ccc(C)cc1N)c1ccccc1	38*	-9	-10	0
CC(C)Oc1ccc2ccccc2c1/C=C/[N+](=O)[O-]	36*	0	-9	0
Cc1ccc(C(=O)NCCc2nnc3n2CCN(C(=O)CCc2cccnc2)CC3)cc1	1	2	-18	0
Cc1cc(C)c(NC(=O)CN2CCC(c3nc4ccccc4[nH]3)CC2)c(C)c1	7	0	0	0
CCC(=O)N1CCc2cc(-c3nc(NC(C)=O)sc3C)ccc21	80*	1	7	0
O=C(CSc1ccc([N+](=O)[O-])cn1)Nc1ccc(Oc2ccccc2)cc1	-15	-1	-7	1
Fc1ccc2nc(Nc3nc(-c4ccccn4)cs3)sc2c1	52*	2	33	0
CNC(=O)c1ccccc1Nc1cc(NC(=O)Cc2ccc(N)cc2)ncc1C(F)(F)F	79*	-1	-17	1
CCn1c2c(n[n+]1[O-])C(=O)c1ccccc1C2=O	101*	-5	0	0
O=C(O)CCCCCN1C(=O)/C(=C\c2ccccn2)SC1=S	30	0	5	1.9*
CC(C)n1cnc2c(NC3CC3)nc(N3CCN(c4ccccn4)CC3)nc21	35*	2	12	0
Cc1cccc(C(=O)Nc2ccccc2C(=O)OCC(=O)Nc2ccc3c(c2)OCCO3)c1	-17	-1	6	0
Cc1cc(S(=O)(=O)O)ccc1N1N=C(C(=O)O)CC1=O	2	0	71*	-2
SMILES	TEAD-YAP block	GPR151 ag	MITF primary	FBW7 act
O=Cc1s/c(=N\S(=O)(=O)c2ccccc2)n(CCCCl)c1Cl	45*	-2	0	0
O=C(CN1CCC(O)(c2cccnc2)CC1)NCc1ccco1	-3	-1	-3	0
C=CCn1c(SC)nc(O)c(CC)c1=O	1	-1	9	1.9*
COc1ccc(NC(=O)/C(C#N)=C\c2ccc(N(C)C)o2)cc1	33*	2	-16	0
CCOc1cc(/C=C2\C(=O)NC(=O)N(c3ccc(O)cc3)C2=O)ccc1O	11	-1	-14	0
CCc1nnc(NC(=O)CCC2CCCC2)s1	-36	0	-12	0
COc1ccc(O)c(CN2CCN(Cc3ccccc3OC)CC2)c1	-4	-1	69*	0
O=C(NCc1ccccc1)c1nnc(-c2ccccc2)o1	-47	1	7	0

Bioassay records: PubChem, The Scripps Research Institute Molecular Screening Center
